Source: PubChem BioAssay

Legend:
[1] = tested on: Human papillomavirus type 1a protein E7 (residues 44-93); experiment: small molecules binding HPV E7 44-93 – biochemical, small-molecule microarray, residues 44-93, 635 nm fluorescence, primary screen (AID 1108); settings: fluorescence 635 nm, higher = more signal;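 note: E7 fragment applied at 1 µg/mL in TBST for 1 h at 4 C; score combines spot fluorescence with its signal to noise ratio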
[2] = hepatitis C replication reporter changes, two-sided – Huh7 cells, luciferase reporter, HCV replication inhibitor project, primary screen (AID 1109); settings: Huh7 HCV replicon luciferase reporter, 48 h; higher = more signal;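 note: huh7 hepatoma cells harbouring a luciferase neomycin HCV replicon reporter; luciferase luminescence as measure of HCV replicon replication; test concentration not given here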
[3] = molecular target: Left-right determination factor 2 (Homo sapiens) (UniProt O00292); experiment: small molecules binding LEFTY2 protein – biochemical, small-molecule microarray, 635 nm fluorescence scan, primary screen (AID 1110); settings: higher = more signal
[4] = molecular target: Calmodulin-1 (Homo sapiens) (UniProt P0DP23); experiment: small molecules binding calmodulin-1 with EGTA – biochemical, small-molecule microarray, Cy5-labelled CALM1, profiling panel (AID 1111); settings: Cy5-CALM1 binding fluorescence, higher = more signal;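 note: labelled calmodulin applied in Tris saline Tween buffer holding calcium plus EGTA and DTT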
[5] = molecular target: Calmodulin-1 (Homo sapiens) (UniProt P0DP23); experiment: small molecules binding Ca-loaded calmodulin-1 – biochemical, small-molecule microarray, Cy5-labelled CALM1, plus calcium, artefact control for SMM control-protein annotation, profiling panel (AID 1112); settings: Cy5-CALM1 binding fluorescence, higher = more signal;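 note: score merges spot fluorescence with signal to noise from triplicate slides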
[6] = probe aWnt5a binding to arrayed compounds – biochemical, biotinylated probe, 635/667 nm fluorescence, primary screen (AID 1113); settings: small-molecule microarray, higher = more signal;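 note: score merges 667 nm fluorescence intensity with signal-to-noise per printed feature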
[7] = probe aShh binding to arrayed compounds – biochemical, biotinylated probe, 635/667 nm fluorescence, primary screen (AID 1114); settings: small-molecule microarray, higher = more signal;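 note: probe is biotin-labelled aShh protein from a stem cell growth factor screen; measures binding of labelled protein to compounds printed on the slide; score merges feature fluorescence at 667 nm with signal-to-noise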
[8] = probe aNog binding to arrayed compounds – biochemical, biotinylated probe, 635/667 nm fluorescence, primary screen (AID 1115); settings: small-molecule microarray, higher = more signal;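 note: probe is biotinylated aNog protein used at 0.15 µg/mL for 1 h at 4 C; z-score combines 667 nm fluorescence of each spot with its signal to noise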
[9] = molecular target: Torsin-1A-interacting protein 1 (Homo sapiens) (UniProt Q5JTV8); experiment: compound microarray binding of lysate hLAP1 – cell lysate, small-molecule microarray, COS7 lysate, 635/667 nm fluorescence, primary screen (AID 1116); settings: 635 nm fluorescence, higher = more signal
[10] = molecular target: Alpha-bungarotoxin (Bungarus multicinctus) (UniProt P60615); experiment: compounds binding labelled alpha-BTX control protein – biochemical, small-molecule microarray, Alexa647 label, 635/667 nm fluorescence, artefact control for SMM control protein annotation, profiling panel (AID 1117); settings: alpha-BTX-A647 binding fluorescence, higher = more signal
Sequence of Alpha-bungarotoxin (Bungarus multicinctus) (P60615 whole entry, looked up): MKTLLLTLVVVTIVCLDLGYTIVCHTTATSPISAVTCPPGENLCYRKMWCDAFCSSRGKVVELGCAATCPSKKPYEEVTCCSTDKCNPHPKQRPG

Sequence of Torsin-1A-interacting protein 1 (Homo sapiens) (Q5JTV8 whole entry, looked up): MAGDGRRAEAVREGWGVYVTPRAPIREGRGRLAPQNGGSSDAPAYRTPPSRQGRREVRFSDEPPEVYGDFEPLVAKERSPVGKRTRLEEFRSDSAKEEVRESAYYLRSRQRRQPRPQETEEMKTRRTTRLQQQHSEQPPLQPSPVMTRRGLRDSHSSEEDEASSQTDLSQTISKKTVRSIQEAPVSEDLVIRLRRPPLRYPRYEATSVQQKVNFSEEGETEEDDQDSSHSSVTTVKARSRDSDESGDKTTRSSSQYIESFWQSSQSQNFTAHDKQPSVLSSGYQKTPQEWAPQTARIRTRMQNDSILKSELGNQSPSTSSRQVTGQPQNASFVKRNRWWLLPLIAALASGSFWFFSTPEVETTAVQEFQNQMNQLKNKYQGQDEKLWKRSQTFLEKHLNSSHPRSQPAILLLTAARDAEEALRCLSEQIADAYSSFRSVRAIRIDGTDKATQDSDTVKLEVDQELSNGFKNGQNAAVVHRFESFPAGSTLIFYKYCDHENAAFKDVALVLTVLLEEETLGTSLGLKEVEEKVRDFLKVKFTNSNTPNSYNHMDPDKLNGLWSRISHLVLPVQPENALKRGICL
Sequence of Left-right determination factor 2 (Homo sapiens) (O00292 whole entry, looked up): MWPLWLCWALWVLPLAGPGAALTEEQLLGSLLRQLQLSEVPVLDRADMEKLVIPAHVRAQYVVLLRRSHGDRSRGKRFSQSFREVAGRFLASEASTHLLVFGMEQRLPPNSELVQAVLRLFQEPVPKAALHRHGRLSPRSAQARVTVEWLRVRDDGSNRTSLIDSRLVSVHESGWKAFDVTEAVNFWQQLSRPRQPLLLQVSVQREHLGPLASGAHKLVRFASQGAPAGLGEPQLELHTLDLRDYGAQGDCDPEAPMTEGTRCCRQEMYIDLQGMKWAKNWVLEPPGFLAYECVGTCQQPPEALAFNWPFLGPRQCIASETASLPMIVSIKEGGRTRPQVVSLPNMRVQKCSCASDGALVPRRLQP

Row | Compound | composite z-score [1] | z-score [2] | composite z-score [3] | composite z-score [4] | composite z-score [5] | composite z-score [6] | composite z-score [7] | composite z-score [8] | composite z-score [9] | composite z-score [10]
1 | NCCCC[C@@H]1NC(=O)[C@H]2C[C@@H](C(=O)O)[C@@H](c3cccc(OCCO)c3)N2C1=O | 1.4 | -1.56 | 1.53 | 0.441 | -0.197 | 0.0017 | 0.166 | 1.33 | 1.07 | 2.12
2 | C=CCC(OC(C)=O)[C@@H]1[C@@H](N(Cc2cc3ccccc3o2)C(=O)Cc2ccc(OC)cc2)c2cc(OCCCO)ccc2N1C(=O)Cc1ccc2ccccc2c1 (stereo not given in full) | -0.687 | -0.739 | -0.487 | -0.197 | 0.191 | -0.0704 | 0.0815 | -0.0642 | 0.475 | 0.615
3 | COc1ccc(CC[C@H](O)c2cccc(OCC(=O)OC(C)(C)C)c2)cc1 | 1.38 | -1.12 | 0.461 | 0.829 | -0.271 | 0.0181 | 0.167 | -0.216 | 1.27 | 0.737
4 | COc1cccc(C[C@H]2C[C@@H](CO[Si](C(C)C)(C(C)C)C(C)C)N3C(=O)[C@@]4(C(C)=O)O[C@@]23[C@@H]2C(=O)N(C)C(=O)[C@@H]24)c1 | 1.04 | -2.81 | 0.901 | 0.05 | -0.587 | -0.0364 | 0.131 | 0.0974 | 0.272 | -0.378
5 | CN(C)CCCC[C@@H]1NC(=O)[C@@H]2C[C@H](C(=O)NCc3ccc(F)cc3)[C@H](c3ccc(O)cc3)N2C1=O | 0.16 | -0.0619 | -0.275 | -0.638 | 0.235 | -0.204 | -0.138 | -0.0503 | 0.385 | -0.407
6 | C=CC[C@]1(C(=O)N(C)C)COC(c2ccc(OCCCO)cc2)=N1 | 0.326 | 1.55 | -0.616 | 2.62 | -0.372 | -0.113 | 0.334 | -0.246 | 2.09 | 0.113
7 | COC(=O)[C@@H]1N=C(c2ccc(OCCCO)cc2)O[C@@H]1c1ccccc1CN=[N+]=[N-] | 1.41 | -2.67 | -0.769 | 0.393 | -0.292 | 0.0224 | 0.131 | 1.29 | 0.609 | 0.893
8 | O=C1N(CCS(=O)(=O)c2ccccc2)c2ccccc2[C@@H]2OC(c3ccc(OCCCO)cc3)=N[C@]12CCS(=O)(=O)c1ccccc1 | 1.38 | 0.182 | 0.8 | 1.67 | 0.176 | 0.0142 | 0.109 | 0.0373 | 2.17 | 1.67
9 | C[C@]1(C(=O)NCC(F)(F)F)c2ccccc2C(=O)N(Cc2ccc(OC(F)(F)F)cc2)[C@H]1c1ccc(CO)cc1 | 0.26 | -1.11 | -0.143 | -0.0779 | -0.373 | -0.154 | -0.0626 | -0.519 | -0.115 | 0.25
10 | C=CCOC(=O)[C@H]1[C@@H]2C(=O)O[C@@H](c3ccccc3)[C@@H](c3ccccc3)N2[C@@H](c2ccc(OCCOC(=O)[C@H]3C[C@H]4C(=O)NCC(=O)N4[C@H]3c3ccc(O)cc3)cc2)[C@]12C(=O)Nc1ccc(I)cc12 | 0.429 | -1.58 | 0.788 | 0.275 | 0.295 | -0.1 | -0.367 | -0.158 | 0.365 | -0.303
11 | C=CC[C@]1(C(=O)OC)N=C(c2ccc(OCCCO)cc2)O[C@H]1c1ccccc1N=[N+]=[N-] | 1.06 | 0.452 | 0.786 | 0.592 | -0.357 | 0.194 | 0.598 | 1.7 | 0.387 | 0.935
12 | N[C@@H](Cc1ccccc1)Cn1cc(C2(O)CCCCC2)nn1 | 0.488 | 0.118 | 0.0904 | 0.816 | -0.431 | -0.0236 | 0.23 | -0.0827 | 0.228 | 0.967
13 | C[N+](C)(C)CCCC[C@@H]1NC(=O)[C@H]2C[C@@H](C(=O)NCCCCCNC(=O)CS)[C@@H](c3ccc(O)cc3)N2C1=O | 0.727 | 0.215 | 0.355 | 0.956 | 0.213 | 0.0101 | -0.0553 | -0.373 | 2.49 | -0.256
14 | CC(C)C[C@H]1NC(=O)[C@@H](C)NC(=O)[C@@]23C(=O)N[C@@H](Cc4ccccc4)C2[C@H](C)[C@@]2(C)O[C@H]2C3/C=C/C/C=C\CNC1=O (stereo not given in full) | 1.29 | -1.61 | 0.137 | -0.596 | -1.09 | -0.175 | -0.223 | -0.205 | -0.0872 | -0.133
15 | COCCn1c(C(=O)N2CCCC2)cc2c1C[C@H]1CN(C(=O)c3ccccc3)[C@@](Cc3ccccc3)(C(=O)OC)[C@@H]21 | 1.51 | -0.976 | 0.222 | 1.89 | 0.808 | 0.869 | 1.3 | 2.73 | 1.12 | 0.253
16 | C[C@H]1C2[C@H](Cc3ccccc3)NC(=O)[C@]23C(=O)NCC(=O)N2CCC[C@H]2C(=O)NC/C=C\C/C=C/C3[C@@H]2O[C@]12C (stereo not given in full) | -0.8 | 0.288 | 0.245 | -0.549 | -0.698 | -0.0417 | -0.2 | -0.28 | -0.177 | -0.246
17 | COCCCNC(=O)[C@@H]1c2ccccc2C(=O)N(C2CCCCC2)[C@H]1c1ccc(CO)cc1 | -0.093 | -1.27 | -1.22 | -0.28 | 0.716 | -0.124 | -0.0769 | -0.0633 | 1.25 | -1.08
